The supplement of paper PMC10849652
Of roughly 8,800 targets only a part is listed; those with a hit were picked by preference. About 0.5% of all pairs of compound and target were hits.

Compound: COC(=O)[C@H](CCSC)NC(=O)C1=C(C=C(C=C1)NC[C@H](CS)N)C2=CC=CC=C2
Assay: log2 fold change, soluble protein after heating vs DMSO (PISA); higher = thermal stabilisation; K562 lysate, 10 uM; active = over 0.2 and 3.5 SD of the protein, either way, in both replicates (recomputed)
Summary of the method: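 K562 pellets were dounce-homogenised in PBS pH 7.4 with 1 mM MgCl2, and the crude extract at 1 mg/mL protein was treated with 10 μM compound for 30 min. Aliquots were heated for 3 min across 48°C-58°C, pooled, and brought to 0.5% NP-40 at 4°C; soluble protein was the supernatant after 21,000xg for 90 min. Soluble protein was quantified by TMTpro 16plex LC-MS/MS with channel sums equalised, and reported as log2 fold change in thermal stability against DMSO controls, with values from duplicates.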

Chain of UniProt Q8IVF4 (Q8IVF4 whole entry, looked up): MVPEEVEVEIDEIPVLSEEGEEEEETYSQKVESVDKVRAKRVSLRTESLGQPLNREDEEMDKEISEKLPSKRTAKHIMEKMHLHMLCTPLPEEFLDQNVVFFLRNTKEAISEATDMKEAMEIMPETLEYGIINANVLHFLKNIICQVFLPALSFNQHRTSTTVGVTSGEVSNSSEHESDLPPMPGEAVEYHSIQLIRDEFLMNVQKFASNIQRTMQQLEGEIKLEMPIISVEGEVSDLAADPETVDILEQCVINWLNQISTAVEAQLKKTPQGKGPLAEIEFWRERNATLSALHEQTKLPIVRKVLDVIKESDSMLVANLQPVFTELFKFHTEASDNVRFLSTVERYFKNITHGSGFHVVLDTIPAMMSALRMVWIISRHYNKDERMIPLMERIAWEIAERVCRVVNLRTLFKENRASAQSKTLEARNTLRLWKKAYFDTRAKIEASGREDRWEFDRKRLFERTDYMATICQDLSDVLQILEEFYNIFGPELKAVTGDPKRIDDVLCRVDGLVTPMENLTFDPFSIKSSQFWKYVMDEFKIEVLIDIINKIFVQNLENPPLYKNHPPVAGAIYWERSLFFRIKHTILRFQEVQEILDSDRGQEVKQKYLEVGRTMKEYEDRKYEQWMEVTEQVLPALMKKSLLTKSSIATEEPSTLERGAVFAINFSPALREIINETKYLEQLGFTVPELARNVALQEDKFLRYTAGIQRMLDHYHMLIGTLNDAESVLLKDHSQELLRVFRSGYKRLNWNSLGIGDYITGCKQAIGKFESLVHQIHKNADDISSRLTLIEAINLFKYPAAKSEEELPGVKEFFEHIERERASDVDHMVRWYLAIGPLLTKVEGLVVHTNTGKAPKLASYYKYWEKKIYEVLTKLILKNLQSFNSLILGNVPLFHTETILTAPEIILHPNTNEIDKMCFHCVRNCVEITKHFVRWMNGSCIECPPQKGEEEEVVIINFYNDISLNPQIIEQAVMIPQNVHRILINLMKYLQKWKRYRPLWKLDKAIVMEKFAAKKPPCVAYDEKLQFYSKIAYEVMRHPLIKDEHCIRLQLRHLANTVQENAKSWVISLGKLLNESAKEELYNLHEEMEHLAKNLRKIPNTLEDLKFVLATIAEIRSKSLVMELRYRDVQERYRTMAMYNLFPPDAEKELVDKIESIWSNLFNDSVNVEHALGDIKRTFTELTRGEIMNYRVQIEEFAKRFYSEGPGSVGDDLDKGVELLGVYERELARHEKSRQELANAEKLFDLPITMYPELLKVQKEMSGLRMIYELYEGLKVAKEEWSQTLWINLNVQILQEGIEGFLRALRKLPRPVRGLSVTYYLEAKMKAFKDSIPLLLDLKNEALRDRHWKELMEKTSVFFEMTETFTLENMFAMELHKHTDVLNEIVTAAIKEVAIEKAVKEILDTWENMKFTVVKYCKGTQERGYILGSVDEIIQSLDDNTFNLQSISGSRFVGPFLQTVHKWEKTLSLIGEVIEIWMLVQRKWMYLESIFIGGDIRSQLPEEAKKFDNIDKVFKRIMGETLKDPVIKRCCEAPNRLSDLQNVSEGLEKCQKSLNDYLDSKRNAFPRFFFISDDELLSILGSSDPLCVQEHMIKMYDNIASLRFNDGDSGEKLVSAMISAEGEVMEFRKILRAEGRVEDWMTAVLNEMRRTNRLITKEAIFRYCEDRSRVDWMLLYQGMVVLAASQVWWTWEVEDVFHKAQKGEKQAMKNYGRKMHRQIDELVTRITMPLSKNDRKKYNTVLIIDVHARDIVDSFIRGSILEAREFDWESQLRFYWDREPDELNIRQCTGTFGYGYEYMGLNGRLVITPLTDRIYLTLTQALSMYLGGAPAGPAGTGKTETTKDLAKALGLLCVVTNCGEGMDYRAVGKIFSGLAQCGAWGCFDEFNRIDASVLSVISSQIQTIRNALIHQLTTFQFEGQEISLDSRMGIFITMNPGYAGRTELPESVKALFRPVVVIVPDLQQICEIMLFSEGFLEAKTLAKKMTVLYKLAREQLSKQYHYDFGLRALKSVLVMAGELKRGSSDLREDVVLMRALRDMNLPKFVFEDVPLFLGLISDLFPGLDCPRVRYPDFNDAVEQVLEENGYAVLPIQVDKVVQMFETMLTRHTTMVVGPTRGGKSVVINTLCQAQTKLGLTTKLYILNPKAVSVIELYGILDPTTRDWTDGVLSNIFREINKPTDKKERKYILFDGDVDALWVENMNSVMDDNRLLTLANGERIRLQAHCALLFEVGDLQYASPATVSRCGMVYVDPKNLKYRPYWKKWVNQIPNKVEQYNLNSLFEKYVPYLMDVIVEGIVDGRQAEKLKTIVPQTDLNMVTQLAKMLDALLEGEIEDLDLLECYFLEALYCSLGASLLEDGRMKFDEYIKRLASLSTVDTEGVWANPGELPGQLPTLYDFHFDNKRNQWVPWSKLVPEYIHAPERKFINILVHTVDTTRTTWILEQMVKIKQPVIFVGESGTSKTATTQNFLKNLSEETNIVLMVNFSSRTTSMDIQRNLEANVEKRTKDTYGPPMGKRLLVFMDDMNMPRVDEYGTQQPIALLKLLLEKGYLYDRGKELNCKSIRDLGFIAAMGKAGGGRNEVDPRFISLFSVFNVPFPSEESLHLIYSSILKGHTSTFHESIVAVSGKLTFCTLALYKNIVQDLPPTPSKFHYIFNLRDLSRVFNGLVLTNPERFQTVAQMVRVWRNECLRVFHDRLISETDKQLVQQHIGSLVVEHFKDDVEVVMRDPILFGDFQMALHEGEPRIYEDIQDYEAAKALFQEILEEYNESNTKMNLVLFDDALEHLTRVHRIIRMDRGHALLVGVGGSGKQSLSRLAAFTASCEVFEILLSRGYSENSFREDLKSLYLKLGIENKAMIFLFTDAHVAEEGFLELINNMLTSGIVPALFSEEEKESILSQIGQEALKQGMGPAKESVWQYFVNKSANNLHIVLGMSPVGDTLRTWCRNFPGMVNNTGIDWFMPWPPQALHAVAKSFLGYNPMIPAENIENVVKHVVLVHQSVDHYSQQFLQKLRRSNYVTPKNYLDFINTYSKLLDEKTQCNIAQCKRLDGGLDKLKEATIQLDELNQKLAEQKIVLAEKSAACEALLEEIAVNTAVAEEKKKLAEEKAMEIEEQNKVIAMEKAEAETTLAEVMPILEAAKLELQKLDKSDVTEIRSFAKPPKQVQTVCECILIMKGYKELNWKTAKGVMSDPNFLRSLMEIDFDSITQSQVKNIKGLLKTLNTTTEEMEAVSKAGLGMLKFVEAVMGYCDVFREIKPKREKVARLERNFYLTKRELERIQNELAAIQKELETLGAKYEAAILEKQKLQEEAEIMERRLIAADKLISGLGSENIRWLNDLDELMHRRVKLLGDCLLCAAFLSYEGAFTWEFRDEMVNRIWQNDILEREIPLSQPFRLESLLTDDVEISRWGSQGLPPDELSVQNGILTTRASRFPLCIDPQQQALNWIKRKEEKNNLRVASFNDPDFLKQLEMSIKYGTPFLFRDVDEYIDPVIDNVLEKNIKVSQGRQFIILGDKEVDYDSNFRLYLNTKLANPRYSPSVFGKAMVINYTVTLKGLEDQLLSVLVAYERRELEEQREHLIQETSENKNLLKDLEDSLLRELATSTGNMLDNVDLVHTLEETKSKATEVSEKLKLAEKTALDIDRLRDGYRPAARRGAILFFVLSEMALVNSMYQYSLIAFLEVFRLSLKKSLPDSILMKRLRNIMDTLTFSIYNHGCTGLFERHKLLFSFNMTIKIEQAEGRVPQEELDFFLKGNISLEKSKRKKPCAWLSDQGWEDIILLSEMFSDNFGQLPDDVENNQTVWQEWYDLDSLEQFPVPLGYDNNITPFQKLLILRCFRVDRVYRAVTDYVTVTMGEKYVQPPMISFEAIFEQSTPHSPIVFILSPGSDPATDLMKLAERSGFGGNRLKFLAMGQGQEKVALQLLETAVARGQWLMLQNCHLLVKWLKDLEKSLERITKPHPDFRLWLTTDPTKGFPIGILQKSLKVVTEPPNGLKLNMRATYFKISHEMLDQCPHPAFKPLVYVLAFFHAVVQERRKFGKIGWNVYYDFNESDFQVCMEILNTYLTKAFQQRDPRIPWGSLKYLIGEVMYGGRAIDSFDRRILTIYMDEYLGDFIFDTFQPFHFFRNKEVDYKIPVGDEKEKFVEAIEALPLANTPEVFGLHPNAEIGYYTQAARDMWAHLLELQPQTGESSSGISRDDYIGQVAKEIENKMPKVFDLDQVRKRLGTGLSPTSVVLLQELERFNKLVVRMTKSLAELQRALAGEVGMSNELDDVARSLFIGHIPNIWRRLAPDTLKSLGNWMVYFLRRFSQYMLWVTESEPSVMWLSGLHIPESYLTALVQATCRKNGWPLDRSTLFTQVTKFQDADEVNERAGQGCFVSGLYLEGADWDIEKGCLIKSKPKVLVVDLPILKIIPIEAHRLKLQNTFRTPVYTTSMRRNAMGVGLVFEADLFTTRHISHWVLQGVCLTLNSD
Chain of UniProt Q9BW66 (Q9BW66 whole entry, looked up): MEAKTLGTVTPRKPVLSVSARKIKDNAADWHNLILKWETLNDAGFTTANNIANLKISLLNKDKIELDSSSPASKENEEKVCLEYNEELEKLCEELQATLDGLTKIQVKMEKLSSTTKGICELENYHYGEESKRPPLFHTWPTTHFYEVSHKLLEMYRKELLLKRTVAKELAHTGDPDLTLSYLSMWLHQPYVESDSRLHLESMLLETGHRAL
Chain of UniProt P48730 (P48730 whole entry, looked up): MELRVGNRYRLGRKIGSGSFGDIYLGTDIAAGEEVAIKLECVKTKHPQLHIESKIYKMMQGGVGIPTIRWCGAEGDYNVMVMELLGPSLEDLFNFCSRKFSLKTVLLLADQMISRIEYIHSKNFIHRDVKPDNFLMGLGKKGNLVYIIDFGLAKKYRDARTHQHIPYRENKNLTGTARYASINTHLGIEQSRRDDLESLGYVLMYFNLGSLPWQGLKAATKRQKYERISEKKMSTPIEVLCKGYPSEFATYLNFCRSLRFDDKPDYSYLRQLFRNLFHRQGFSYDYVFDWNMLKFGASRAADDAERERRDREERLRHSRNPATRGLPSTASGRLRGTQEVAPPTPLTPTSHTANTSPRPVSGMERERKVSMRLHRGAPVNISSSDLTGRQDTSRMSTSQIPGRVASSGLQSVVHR

Row | Target | log2 fold change
1 | DHFR (UniProt P00374) | 0.141 (inactive)
2 | COG4 (UniProt Q9H9E3) | 0.011 (inactive)
3 | COASY isoform 2 (UniProt Q13057) | 0.032 (inactive)
4 | DDX4 (UniProt Q9NQI0) | -0.02 (inactive)
5 | COG5 isoform 2 (UniProt Q9UP83) | -0.037 (inactive)
6 | COX7B (UniProt P24311) | 0.315 (active)
7 | CSNK1A1 (UniProt P48729) | -0.005 (inactive)
8 | DLG3 isoform 2 (UniProt Q92796) | -0.082 (inactive)
9 | CUX1 isoform 2 (UniProt Q13948) | -0.022 (inactive)
10 | DCTN1 isoform 4 (UniProt Q14203) | -0.064 (inactive)
11 | DDAH1 (UniProt O94760) | 0.009 (inactive)
12 | CSNK1G3 (UniProt Q9Y6M4) | -0.033 (inactive)
13 | CUX1 isoform 3 (UniProt P39880) | 0 (inactive)
14 | CINP isoform 3 (UniProt Q9BW66) | 0.062 (inactive)
15 | CNNM2 (UniProt Q9H8M5) | 0.033 (inactive)
16 | CNTN4 (UniProt Q8IWV2) | 0.124 (inactive)
17 | DNAJC24 (UniProt Q6P3W2) | -0.027 (inactive)

Row | Target | log2 fold change
18 | DNAH10 (UniProt Q8IVF4) | -0.001 (inactive)
19 | COQ8A (UniProt Q8NI60) | -0.009 (inactive)
20 | CNOT4 isoform 9 (UniProt O95628) | 0.003 (inactive)
21 | CKS1B (UniProt P61024) | -0.014 (inactive)
22 | DDB2 (UniProt Q92466) | -0.065 (inactive)
23 | DIAPH1 (UniProt O60610) | 0.051 (inactive)
24 | COQ9 (UniProt O75208) | 0.024 (inactive)
25 | DPY19L3 (UniProt Q6ZPD9) | -0.096 (inactive)
26 | CSNK1D (UniProt P48730) | 0.013 (inactive)
27 | DOCK10 (UniProt Q96BY6) | -0.002 (inactive)
28 | DEF6 (UniProt Q9H4E7) | -0.002 (inactive)
29 | CNIH4 (UniProt Q9P003) | -0.249 (inactive)
30 | CLCN3 (UniProt P51790) | 0.003 (inactive)
31 | DIAPH1 (UniProt H9KV28) | 0.213 (inactive)
32 | CUEDC2 (UniProt Q9H467) | -0.026 (inactive)
33 | CLASP2 (UniProt O75122) | -0.071 (inactive)
